# Source: PubChem BioAssay (EPA / NIEHS)
# Records with an inconclusive call do not appear. Active and inactive are the calls of the source. How the source made its calls: active means hit-call score of the fitted dose curve at least 0.9, where 1 is the maximum; inconclusive means response in the unintended direction; inactive means score below 0.9.
# Key:
# [1] = biological target: human Neuropeptide Receptor Y1 (NPY1), NPY1R (gene 4886) (UniProt P25929); test: NVS_GPCR_hNPY1: NovaScreen (NVS) G Protein-Coupled Receptor Assay for human Neuropeptide Receptor Y1 (NPY1) (AID 2283276)
# Chain of human Neuropeptide Receptor Y1 (NPY1), NPY1R (gene 4886) (P25929 whole entry, looked up): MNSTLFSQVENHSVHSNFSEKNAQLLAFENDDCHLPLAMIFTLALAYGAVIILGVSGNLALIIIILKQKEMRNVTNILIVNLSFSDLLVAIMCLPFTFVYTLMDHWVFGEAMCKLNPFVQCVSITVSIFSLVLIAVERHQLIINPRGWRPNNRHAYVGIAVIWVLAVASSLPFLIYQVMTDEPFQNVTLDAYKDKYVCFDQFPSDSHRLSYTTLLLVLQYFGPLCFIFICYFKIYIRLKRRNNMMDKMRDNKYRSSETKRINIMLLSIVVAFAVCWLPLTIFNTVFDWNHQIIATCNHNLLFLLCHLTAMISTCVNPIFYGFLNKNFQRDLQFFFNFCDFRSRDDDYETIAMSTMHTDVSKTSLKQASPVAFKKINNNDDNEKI
# In short: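 Displacement of specific radioligand from NPY1 receptor of SK-N-MC origin, read by filtration and scintillation after 1 h. Compounds first tested at 25 uM in duplicate, then actives in concentration series; signal loss relative to DMSO.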
# [2] = biological target: Muscarinic acetylcholine receptor M3 (Homo sapiens) (UniProt P20309); test: NVS_GPCR_hM3: NovaScreen (NVS) G Protein-Coupled Receptor Assay for human Muscarinic, M3 Receptor (AID 2283272)
# Chain of Muscarinic acetylcholine receptor M3 (Homo sapiens) (P20309 whole entry, looked up): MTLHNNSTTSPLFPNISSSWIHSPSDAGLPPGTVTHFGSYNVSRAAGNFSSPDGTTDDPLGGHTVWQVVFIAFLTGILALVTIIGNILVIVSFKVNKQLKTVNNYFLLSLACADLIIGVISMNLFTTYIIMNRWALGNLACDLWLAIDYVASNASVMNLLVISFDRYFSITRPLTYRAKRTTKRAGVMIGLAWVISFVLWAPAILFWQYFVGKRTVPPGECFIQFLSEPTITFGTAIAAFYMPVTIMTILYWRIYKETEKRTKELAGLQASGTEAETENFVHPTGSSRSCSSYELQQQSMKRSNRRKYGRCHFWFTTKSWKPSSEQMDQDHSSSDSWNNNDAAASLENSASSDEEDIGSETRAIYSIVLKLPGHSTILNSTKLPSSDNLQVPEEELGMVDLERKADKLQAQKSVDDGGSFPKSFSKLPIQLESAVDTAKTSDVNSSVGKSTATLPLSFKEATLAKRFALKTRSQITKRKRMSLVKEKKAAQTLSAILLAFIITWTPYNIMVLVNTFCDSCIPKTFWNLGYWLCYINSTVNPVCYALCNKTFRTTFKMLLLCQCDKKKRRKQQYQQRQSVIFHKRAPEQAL
# In short: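 Radioligand displacement binding on human M3 receptor in CHO-derived membranes, 1 h incubation, filter-based scintillation counting. Primary screen in duplicate at 25 uM; actives followed up in concentration series; loss of signal versus DMSO.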
# [3] = biological target: Neuropeptide Y receptor type 2 (Homo sapiens) (UniProt P49146); test: NVS_GPCR_hNPY2: NovaScreen (NVS) G Protein-Coupled Receptor Assay for human Neuropeptide Receptor Y2 (NPY2) (AID 2283277)
# Chain of Neuropeptide Y receptor type 2 (Homo sapiens) (P49146 whole entry, looked up): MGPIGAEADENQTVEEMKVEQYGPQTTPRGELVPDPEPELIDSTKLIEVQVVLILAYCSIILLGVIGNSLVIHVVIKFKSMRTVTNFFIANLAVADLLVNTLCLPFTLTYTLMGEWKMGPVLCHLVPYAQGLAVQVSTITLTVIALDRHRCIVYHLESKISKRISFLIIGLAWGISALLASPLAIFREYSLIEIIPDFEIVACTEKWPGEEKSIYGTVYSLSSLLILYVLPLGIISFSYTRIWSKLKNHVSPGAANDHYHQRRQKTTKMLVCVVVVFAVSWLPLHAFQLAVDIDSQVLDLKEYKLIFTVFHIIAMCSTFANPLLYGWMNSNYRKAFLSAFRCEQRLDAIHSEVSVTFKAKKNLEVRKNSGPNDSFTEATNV
# In short: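 Chemicals were first tested in duplicate at 25 uM, then actives in singleton concentration series to 50 uM. Tracer binding to SK-N-MC-derived protein measured cell-free after 1 h via filter scintillation; signal loss relative to DMSO.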
# [4] = biological target: Muscarinic acetylcholine receptor M1 (Homo sapiens) (UniProt P11229); test: NVS_GPCR_hM1: NovaScreen (NVS) G Protein-Coupled Receptor Assay for human Muscarinic, M1 Receptor (AID 2283270)
# Chain of Muscarinic acetylcholine receptor M1 (Homo sapiens) (P11229 whole entry, looked up): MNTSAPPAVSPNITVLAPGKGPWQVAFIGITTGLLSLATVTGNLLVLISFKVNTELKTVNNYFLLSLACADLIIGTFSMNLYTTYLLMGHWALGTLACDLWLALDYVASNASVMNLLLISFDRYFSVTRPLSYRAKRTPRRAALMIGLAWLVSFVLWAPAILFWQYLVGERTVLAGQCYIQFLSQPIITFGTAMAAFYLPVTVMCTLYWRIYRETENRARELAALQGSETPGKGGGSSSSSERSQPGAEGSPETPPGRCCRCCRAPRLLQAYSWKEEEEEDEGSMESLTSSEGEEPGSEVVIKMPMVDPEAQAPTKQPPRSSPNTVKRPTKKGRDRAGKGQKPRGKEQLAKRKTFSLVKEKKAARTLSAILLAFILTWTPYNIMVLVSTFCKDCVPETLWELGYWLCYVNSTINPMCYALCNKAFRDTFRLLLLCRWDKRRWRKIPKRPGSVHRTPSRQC
# In short: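 Actives from a duplicate 25 uM single-point screen were retested in concentration series. Binding measured as displacement of a radioligand from CHO-derived receptor preparation, 1 h incubation, filtration and scintillation counting, analysed as signal loss against DMSO.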
# [5] = biological target: human Neurokinin, NK2 Receptor, TACR2 (gene 6865) (UniProt P21452); test: NVS_GPCR_hNK2: NovaScreen (NVS) G Protein-Coupled Receptor Assay for human Neurokinin, NK2 Receptor (AID 2283278);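 further: actives reduce bound radioligand signal relative to DMSO baseline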
# Chain of human Neurokinin, NK2 Receptor, TACR2 (gene 6865) (P21452 whole entry, looked up): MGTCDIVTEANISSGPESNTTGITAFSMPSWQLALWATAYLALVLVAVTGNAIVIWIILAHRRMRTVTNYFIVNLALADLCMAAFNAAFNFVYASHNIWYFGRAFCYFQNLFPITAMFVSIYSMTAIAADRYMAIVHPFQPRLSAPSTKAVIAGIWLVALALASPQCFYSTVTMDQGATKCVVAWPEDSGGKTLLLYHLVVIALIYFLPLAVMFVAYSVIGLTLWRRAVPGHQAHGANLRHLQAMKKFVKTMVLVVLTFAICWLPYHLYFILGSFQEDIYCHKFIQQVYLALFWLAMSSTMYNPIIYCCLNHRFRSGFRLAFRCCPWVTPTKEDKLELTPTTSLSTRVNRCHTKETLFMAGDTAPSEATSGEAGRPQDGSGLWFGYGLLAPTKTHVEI
# In short: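 Filter-based scintillation counting measured radioligand bound to receptor extracted from CHO cells, 4 hours after compound addition. Chemicals screened first at 25 uM in duplicate, with actives retested in concentration series relative to DMSO.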
# [6] = biological target: human Muscarinic, M4 Receptor, CHRM4 (gene 1132) (UniProt P08173); test: NVS_GPCR_hM4: NovaScreen (NVS) G Protein-Coupled Receptor Assay for human Muscarinic, M4 Receptor (AID 2283274)
# Chain of human Muscarinic, M4 Receptor, CHRM4 (gene 1132) (P08173 whole entry, looked up): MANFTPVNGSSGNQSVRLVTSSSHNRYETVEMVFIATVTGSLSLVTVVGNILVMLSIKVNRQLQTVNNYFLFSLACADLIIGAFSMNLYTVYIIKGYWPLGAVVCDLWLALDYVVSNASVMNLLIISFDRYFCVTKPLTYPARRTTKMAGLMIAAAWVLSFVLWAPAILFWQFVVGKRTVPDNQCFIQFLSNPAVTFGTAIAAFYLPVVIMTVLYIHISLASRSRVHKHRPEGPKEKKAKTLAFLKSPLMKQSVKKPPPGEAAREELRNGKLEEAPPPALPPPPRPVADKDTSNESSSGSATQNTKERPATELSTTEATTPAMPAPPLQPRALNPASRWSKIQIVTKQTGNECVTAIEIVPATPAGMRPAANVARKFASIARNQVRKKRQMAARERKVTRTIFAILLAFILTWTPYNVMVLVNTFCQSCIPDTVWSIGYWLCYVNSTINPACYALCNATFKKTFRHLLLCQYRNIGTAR
# In short: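 Filter-based scintillation counting of radioligand bound to CHO-expressed human M4 preparations after 1 h; loss of signal fitted versus DMSO. Initial duplicate testing at 25 uM, concentration-response follow-up for actives.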
# [7] = biological target: human Leukotriene B4 Receptor 1 (LTB4-BLT1), LTB4R (gene 1241) (UniProt Q15722); test: NVS_GPCR_hLTB4_BLT1: NovaScreen (NVS) G Protein-Coupled Receptor Assay for human Leukotriene B4 Receptor 1 (LTB4-BLT1) (AID 2283271)
# Chain of human Leukotriene B4 Receptor 1 (LTB4-BLT1), LTB4R (gene 1241) (Q15722 whole entry, looked up): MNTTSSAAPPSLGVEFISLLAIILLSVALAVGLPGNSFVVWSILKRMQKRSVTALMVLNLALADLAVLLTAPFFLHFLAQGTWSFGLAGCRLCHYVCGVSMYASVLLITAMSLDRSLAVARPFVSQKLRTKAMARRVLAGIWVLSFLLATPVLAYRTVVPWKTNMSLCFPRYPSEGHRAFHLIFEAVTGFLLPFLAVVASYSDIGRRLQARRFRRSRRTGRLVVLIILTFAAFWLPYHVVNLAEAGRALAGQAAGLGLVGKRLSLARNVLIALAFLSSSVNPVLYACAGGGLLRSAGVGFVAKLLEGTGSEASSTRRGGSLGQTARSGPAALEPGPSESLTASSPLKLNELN
# In short: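 Cell-free human neutrophil receptor preparation, 1 h exposure, radioligand binding read by filter scintillation counting. Single 25 uM duplicate screen, then concentration series topping at 50 uM; binding loss scored against DMSO baseline.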
# [8] = biological target: Muscarinic acetylcholine receptor M2 (Homo sapiens) (UniProt P08172); test: NVS_GPCR_hM2: NovaScreen (NVS) G Protein-Coupled Receptor Assay for human Muscarinic, M2 Receptor (AID 2283273)
# Chain of Muscarinic acetylcholine receptor M2 (Homo sapiens) (P08172 whole entry, looked up): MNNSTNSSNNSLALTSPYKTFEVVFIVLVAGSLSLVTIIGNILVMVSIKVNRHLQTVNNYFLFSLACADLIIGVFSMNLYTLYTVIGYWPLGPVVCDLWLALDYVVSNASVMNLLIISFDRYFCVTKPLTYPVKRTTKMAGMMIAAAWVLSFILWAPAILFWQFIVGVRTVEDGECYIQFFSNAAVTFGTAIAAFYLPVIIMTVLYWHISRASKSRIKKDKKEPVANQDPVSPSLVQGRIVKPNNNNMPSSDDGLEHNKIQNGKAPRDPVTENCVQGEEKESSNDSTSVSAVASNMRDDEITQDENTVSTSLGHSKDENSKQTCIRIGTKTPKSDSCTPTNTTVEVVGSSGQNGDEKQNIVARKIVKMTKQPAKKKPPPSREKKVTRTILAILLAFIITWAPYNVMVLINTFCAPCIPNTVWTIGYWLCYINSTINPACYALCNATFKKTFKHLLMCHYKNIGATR
# In short: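 Filter-based radiodetection read bound radioligand 1 h after dosing CHO-derived membrane protein. Single-concentration duplicates (25 uM) first, then concentration-response for actives; signal loss versus DMSO scored.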
# [9] = biological target: D(1A) dopamine receptor (Homo sapiens) (UniProt P21728); test: NVS_GPCR_hDRD1: NovaScreen (NVS) G Protein-Coupled Receptor Assay for human Dopamine Receptor D1 (DRD1) (AID 2283269)
# Chain of D(1A) dopamine receptor (Homo sapiens) (P21728 whole entry, looked up): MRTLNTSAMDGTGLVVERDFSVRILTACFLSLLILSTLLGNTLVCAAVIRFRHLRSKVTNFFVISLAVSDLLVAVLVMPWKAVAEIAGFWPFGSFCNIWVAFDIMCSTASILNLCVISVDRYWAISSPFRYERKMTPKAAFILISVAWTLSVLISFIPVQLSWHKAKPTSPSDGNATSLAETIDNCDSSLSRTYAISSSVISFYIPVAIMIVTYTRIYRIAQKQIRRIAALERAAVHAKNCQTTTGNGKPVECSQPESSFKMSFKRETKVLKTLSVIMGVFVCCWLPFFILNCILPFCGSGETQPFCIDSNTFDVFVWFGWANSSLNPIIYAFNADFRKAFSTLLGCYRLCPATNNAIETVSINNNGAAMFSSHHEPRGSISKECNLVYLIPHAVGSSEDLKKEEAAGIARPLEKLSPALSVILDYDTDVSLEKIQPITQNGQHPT
# In short: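 HEK293-derived receptor preparation; radioligand competitive displacement; 1 h; filtration + scintillation counting. DMSO = negative control/baseline. Primary: 25 uM, duplicate; secondary: concentration–response for actives.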
# [10] = biological target: human Neurotensin Receptor (NTS), NTSR1 (gene 4923) (UniProt P30989); test: NVS_GPCR_hNTS: NovaScreen (NVS) G Protein-Coupled Receptor Assay for human Neurotensin Receptor (NTS) (AID 2283279)
# Chain of human Neurotensin Receptor (NTS), NTSR1 (gene 4923) (P30989 whole entry, looked up): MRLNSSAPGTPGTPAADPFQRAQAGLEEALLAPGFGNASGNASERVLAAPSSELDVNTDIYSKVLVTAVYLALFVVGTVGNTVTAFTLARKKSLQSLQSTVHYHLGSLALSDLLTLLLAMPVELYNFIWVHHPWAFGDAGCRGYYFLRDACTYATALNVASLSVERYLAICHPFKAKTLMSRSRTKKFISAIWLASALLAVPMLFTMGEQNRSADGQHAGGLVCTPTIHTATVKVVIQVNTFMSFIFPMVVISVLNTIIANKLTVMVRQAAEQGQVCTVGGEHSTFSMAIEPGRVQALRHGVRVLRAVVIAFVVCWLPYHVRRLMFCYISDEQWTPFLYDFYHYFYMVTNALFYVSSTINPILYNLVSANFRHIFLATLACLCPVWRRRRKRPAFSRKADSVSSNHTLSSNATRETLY
# In short: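 Compounds competed with a radiolabelled ligand for binding to CHO-derived human neurotensin receptor; bound signal counted after filtration, 1 h. Screened first at a single concentration of 25 uM in duplicate, then concentration series to 50 uM maximum for actives.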
smiles,measurement,setting,value
N#CSCSC#N,AC50,[1],12.6 µM (active)
CN1COCN(Cc2cnc(Cl)s2)C1=N[N+](=O)[O-],outcome,[2],inactive
same,outcome,[3],inactive
C#CCC1=C(C)C(OC(=O)C2C(C=C(C)C)C2(C)C)CC1=O (stereo unspecified),AC50,[4],11 µM (active)
same,AC50,[2],7.59 µM (active)
same,outcome,[5],inactive
CC1(C(=O)Nc2ccc(O)c(Cl)c2Cl)CCCCC1,AC50,[5],3.04 µM (active)
CC(C1CC1)C(O)(Cn1cncn1)c1ccc(Cl)cc1 (stereo unspecified),AC50,[6],12.1 µM (active)
COc1ccc(C(=CC(=O)N2CCOCC2)c2ccc(Cl)cc2)cc1OC,outcome,[7],inactive
Cc1cc(C2CC2)nc(Nc2ccccc2)n1,AC50,[4],10.1 µM (active)
same,AC50,[2],5.41 µM (active)
same,AC50,[8],6.13 µM (active)
same,AC50,[6],6.51 µM (active)
CC(C)=CC1C(C(=O)OCN2C(=O)C3=C(CCCC3)C2=O)C1(C)C (stereo unspecified),AC50,[9],6.68 µM (active)
CCOP(=S)(OCC)Oc1cc(C)nc(C(C)C)n1,outcome,[10],inactive
CC(C)[C@H](C(=O)O[C@H](C#N)c1cccc(Oc2ccccc2)c1)c1ccc(Cl)cc1,AC50,[5],4.82 µM (active)
COc1cccc(C(=O)NN(C(=O)c2cc(C)cc(C)c2)C(C)(C)C)c1C,AC50,[2],0.429 µM (active)
same,outcome,[8],inactive
CC(C)N(C(=O)SCC(Cl)=C(Cl)Cl)C(C)C,outcome,[6],inactive
CC1=NNC(=O)N(/N=C/c2cccnc2)C1,outcome,[6],inactive
same,outcome,[10],inactive
